Assay results taken from PubChem BioAssay AID1274 (Emory University Molecular Libraries Screening Center, 2008).
Among all 220,000 compounds or so, about 1,100 (0.5%) were called active.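 The calls were made as follows: active = inhibition above about 30% (limit read from the data); inactive = the rest.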 The entries come from a sample that favours actives as a whole.

target: Neutrophil cytosol factor 1 (Homo sapiens) (UniProt P14598); assay: blockers of p47phox binding to p22phox – biochemical, uHTS, NADPH oxidase regulatory subunit, primary screen (AID 1274); conditions: p47phox/p22phox peptide binding, fluorescence polarization, 2 h; at 24.7 µM; stronger effect = higher value;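 also: 0% = p47phox with labelled peptide and 100% = labelled peptide alone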
Sequence (P14598 whole entry, looked up): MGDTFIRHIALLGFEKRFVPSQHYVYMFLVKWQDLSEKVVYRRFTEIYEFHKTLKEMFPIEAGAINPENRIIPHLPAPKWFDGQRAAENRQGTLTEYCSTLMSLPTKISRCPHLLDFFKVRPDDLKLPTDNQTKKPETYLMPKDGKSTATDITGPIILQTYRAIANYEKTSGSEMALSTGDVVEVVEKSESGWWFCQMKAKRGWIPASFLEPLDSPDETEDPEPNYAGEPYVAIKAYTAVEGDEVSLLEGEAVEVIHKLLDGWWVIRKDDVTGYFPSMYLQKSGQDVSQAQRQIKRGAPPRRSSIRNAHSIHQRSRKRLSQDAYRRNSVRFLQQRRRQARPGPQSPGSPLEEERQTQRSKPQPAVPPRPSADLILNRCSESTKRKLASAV

SMILES	inhibition
CCc1ccc(NC(=O)CN2C(=O)CSC2=O)cc1	1.09% (inactive)
N=C(N)SCc1cccc2ccccc12	-8.51% (inactive)
COc1ccc(C(=O)N(Cc2ccc(N(C)C)cc2)C2CCS(=O)(=O)C2)cc1 (configuration not stated)	-10.9% (inactive)
C/C=C(\C)C(=O)N1CC2(CC(c3cccc(NC(=O)CCCCC)c3)=NO2)C[C@@H]1C(N)=O (some centres not stated)	-4.05% (inactive)
CC1(OC(=O)CCc2ccccc2)C(=O)C=C2C=C(c3ccc(C#N)cc3)N(CCc3ccccn3)C=C2C1=O (configuration not stated)	32.3% (active)
CC(C)(C)NC(=O)/C(=C/c1cccnc1)NC(=O)c1ccco1	-7.92% (inactive)
CCc1ccc[n+](-c2nc([O-])sc2C=O)c1	-6.22% (inactive)
COc1ccc(-c2csc(-c3cccs3)n2)cc1OC	-15.5% (inactive)
CN1CCN(S(=O)(=O)c2ccc(NC(=S)NC(=O)C3CC3)cc2)CC1	5.87% (inactive)
Oc1ccc(N=Cc2c(O)ccc3ccccc23)cc1	-7.4% (inactive)
O=C(O)C1=C[C@H](c2cccs2)C[C@H](OCCCCO)O1	-14.3% (inactive)
CCOc1cc(/C=C(/C#N)c2ccc(Cl)cc2)cc(Cl)c1OCC(=O)O	-9.24% (inactive)
COc1ccccc1C(=O)NN1C(=O)C2C3C=CC(O3)C2C1=O (configuration not stated)	-8.76% (inactive)
NC(=O)N1CCc2ccccc21	3.78% (inactive)
NC(=O)NC(=O)CSc1nc2cc([N+](=O)[O-])ccc2n1-c1cccc(C(F)(F)F)c1	-1.12% (inactive)
Cc1ccccc1Nc1scc(-c2ccc(Br)cc2)[n+]1-c1ccccc1C	-1.63% (inactive)
Cc1cc(N2C(=O)C(=O)/C(=C(/O)c3ccc(Cl)cc3)C2c2cccc(Br)c2)no1 (configuration not stated)	-12.5% (inactive)
O=[N+]([O-])c1ccccc1NCc1ccc(Cl)cc1	10.1% (inactive)
CCn1cc(C(=O)NCCCN2CCCCCC2)c(=O)c2cc(S(=O)(=O)N3CCc4ccccc4C3)ccc21	-1.11% (inactive)
C=CCC1(C#N)C(=S)NC(C)=C(C(=O)OCC)C1c1ccccc1 (configuration not stated)	-0.89% (inactive)
O=C(Nc1ccccc1)N(Cc1cccnc1)Cc1ccco1	-9.87% (inactive)
CN(C)C(CNC(=O)Cc1ccc([N+](=O)[O-])cc1)c1ccccc1 (configuration not stated)	-9.03% (inactive)
COc1ccccc1C1/C(=C(/O)c2ccc(C)cc2)C(=O)C(=O)N1Cc1ccco1 (configuration not stated)	-0.55% (inactive)
O=C(CSc1ccc2nnc(-c3ccccc3)n2n1)N1CCCc2ccccc21	9.14% (inactive)
O=C(NN1C(=O)C2C(C1=O)C1C=CC2C12CC2)c1ccccc1Cl (configuration not stated)	43.4% (active)

SMILES	inhibition
S=c1[nH]nc(Nc2ccccc2)s1	6.03% (inactive)
COc1ccc(NC(=O)c2ccccc2CC[N+](=O)[O-])cc1	-4.4% (inactive)
C=CCOc1c(Br)cc(/C=N\n2nnnc2N)cc1OC	2.05% (inactive)
O=C(Nc1ccc(Br)cn1)C1CCN(S(=O)(=O)c2cccs2)CC1	-5.24% (inactive)
Cc1ccc(C)c2[nH]c(=O)c(CN(Cc3cccnc3)C(=S)NCc3ccco3)cc12	40.3% (active)
COc1ccc(COCC(O)CN2CCC(C(N)=O)CC2)cc1 (configuration not stated)	-6.99% (inactive)
Cc1c(C(=O)OC(C)C)sc(NC(=O)c2cccnc2)c1C#N	-54.3% (inactive)
CC(C)OCCCNc1ncnc2c1[nH]c1ccc(F)cc12	-10.6% (inactive)
Cc1ccnc(N2CCC(C(=O)NC3CCCCCC3)CC2)n1	-2.85% (inactive)
Cc1cccc(N2CC(C)Cn3c2nc2c3c(=O)n(CC(=O)OCc3ccccc3)c(=O)n2C)c1 (configuration not stated)	-39.9% (inactive)
CN1/C(=C\C=C2\N=C(c3ccc(F)cc3)OC2=O)C(C)(C)c2ccccc21	149% (active)
O=C(NCCc1c[nH]c2ccccc12)C(=O)NCC1CCCO1 (configuration not stated)	-9.36% (inactive)
O=C(Cc1cccs1)Nc1nnc(SCc2ccc(F)cc2)s1	-11.1% (inactive)
COC(=O)c1nc2n(n1)C(c1ccc([N+](=O)[O-])cc1)C(C(=O)Nc1ccc(Cl)cc1)=C(C)N2 (configuration not stated)	35.3% (active)
Cn1c(=O)c([N+](=O)[O-])c(Oc2ccccc2)c2ccccc21	0.11% (inactive)
O=C1CN(C(=O)CN2C(=O)NC3(CCCCC3)C2=O)c2ccccc2N1	-8.11% (inactive)
CCN(C(=O)COC(=O)/C=C/c1nc2ccccc2s1)C1CCS(=O)(=O)C1 (configuration not stated)	-4.73% (inactive)
CC(C)N(C(=O)Cn1cc(SCC(=O)N2CCCC2)c2ccccc21)C(C)C	-1.84% (inactive)
N#C/C(=C/c1ccc(N2CCCCC2)o1)C(=O)NCCc1c[nH]c2ccccc12	41.9% (active)
COc1ccc(NC(=S)SC)cc1OC	-0.91% (inactive)
COc1ccc(SCCN2CCN(CC(C)C)CCC2=O)cc1	-5.09% (inactive)
CCOc1ccc(C(=O)NCCCN2CCCC2=O)cc1	-1.06% (inactive)
Cc1nc2ncnn2c(C)c1CCC(=O)N1CCN(C(=O)c2ccco2)CC1	2.67% (inactive)
Cc1ccccc1CSc1nnc(CCCCCNC(=O)OC(C)(C)C)o1	-9.1% (inactive)
CC1=CC(C)(C)NC(=S)N1NC(=O)c1ccccc1Cl	-1.05% (inactive)

SMILES	inhibition
CCOC(=O)N1CCC(NC(=O)C(NS(=O)(=O)c2ccc3c(c2)CCN3C(=O)CC)C(C)C)CC1 (configuration not stated)	2.67% (inactive)
COc1ccccc1P(=O)(c1ccccc1)c1ccccc1NC(C)=O (configuration not stated)	7.25% (inactive)
Cc1nc2nc(C)c(CCC(=O)N3CCN(c4ccccc4)CC3)c(C)n2n1	37.8% (active)
Cc1ccc(S(=O)(=O)N(c2cccc(C)c2)C2CCS(=O)(=O)C2)cc1 (configuration not stated)	-5.65% (inactive)
COc1ccc(NC(=O)COC(=O)c2ccncc2)c(OC)c1	-5.21% (inactive)
COCCN1C(=O)N[C@@H](CCc2ccccc2)[C@H](C(C)=O)[C@H]1C	-14.3% (inactive)
O=C(Nc1ccc2c(c1)OCCO2)c1cnccn1	161% (active)
CCN(CC(=O)NCCc1ccccc1)S(=O)(=O)c1ccccc1	-6.19% (inactive)
COc1cccc(C(=O)Nc2ccc(N3CCCC3)cc2)c1	-24.3% (inactive)
Cc1nn(Cc2ccccc2)c(C)c1C(=O)NCCN1C(=O)S/C(=C\c2ccc(F)cc2)C1=O	19.6% (inactive)
Cc1cc(=O)[nH]c(=S)[nH]1	-3.01% (inactive)
COc1ccc(Nc2nc(N)nc(CSC(=S)N3CCC(C)CC3)n2)cc1	-5.99% (inactive)
NNc1nc2c(Cl)cccc2s1	-5.57% (inactive)
CC(C)(C)C(=O)OCc1nc(-c2ccc(O)c(O)c2)cs1	-9.67% (inactive)
OC(CNCC1CCCO1)Cn1c2ccc(Br)cc2c2cc(Br)ccc21 (configuration not stated)	64% (active)
Cc1ccc(C)c(-n2ccnc2SCC(N)=O)c1	-6.63% (inactive)
Cc1cccc(NC(=O)CSc2nnc(CCNC(=O)OC(C)(C)C)o2)c1C	-4.83% (inactive)
O=C(CSc1ccc([N+](=O)[O-])cn1)Nc1ccc(N2CCOCC2)cc1	2.81% (inactive)
COc1ccc(OC)c(NC(=O)CCN2CCC(C)CC2)c1	43.5% (active)
CC1=C/C(=N\S(=O)(=O)c2ccccc2)C(C(C)C)=CC1=O	-6.28% (inactive)
CCOc1cc(NC(=O)c2ccco2)c(OCC)cc1NC(=O)COc1ccccc1	35.5% (active)
CCOc1ccc(-n2c(O)c(/C=N/Nc3nnc(C)c(=O)[nH]3)c3ccccc3c2=O)cc1	-44.3% (inactive)
COc1ccc(/C=N/n2nnnc2N)cc1OC	31.6% (active)
CCN(CC)CC(=O)c1c[nH]c2ccc(OC)cc12	68.2% (active)
CCCc1c(C(=O)O)cnn1-c1ccc(Cl)cc1	-1.8% (inactive)

SMILES	inhibition
CCOC(=O)c1sc(=S)n(-c2cccc(OC)c2)c1N	-12.7% (inactive)
CC(C)N1CCC(N2CCN(Cc3cccnc3)CC2CCO)CC1 (configuration not stated)	-4.11% (inactive)
O=c1[nH]n(-c2ccc([N+](=O)[O-])cc2)c(=O)c2ccccc12	43.7% (active)
Oc1ccc(CNc2ccccc2O)cc1	72.8% (active)
O=C1N/C(=C/c2cccs2)C(=O)N1Cc1ccc(F)cc1	-8.47% (inactive)
CC(C)OCCCNc1nc2c(c(=O)n(Cc3ccccc3F)c(=O)n2C)n1C	-4.4% (inactive)
COc1ccccc1-n1ccnc1SCC(=O)NC(C)(C)C	130% (active)
CC1=C/C(=N\OS(=O)(=O)c2ccccc2)C=CC1=O	53.2% (active)
COc1cc(OC)cc(-c2nc3nc(C)c(CCC(=O)NCc4ccco4)c(C)n3n2)c1	-14.7% (inactive)
CN(C)c1nc(=Nc2cccc(Cl)c2)ss1	-21.8% (inactive)
COCCN(C(=O)C(C)C)c1nnc(-c2ccc(C(C)(C)C)cc2)s1	-3.33% (inactive)
COc1ccc(-c2csc3nc(-c4ccccc4F)oc(=O)c23)cc1OC	89.6% (active)
Cc1ccnc(-n2sc3ccccc3c2=O)n1	35% (active)
O=C(COC(=O)c1ccc(F)cc1F)Nc1ncccn1	-18.8% (inactive)
COc1cc(C2C(C(=O)Nc3ccc(F)cc3)=C(C)Nc3nc(CCCO)nn32)cc(OC)c1OC (configuration not stated)	8.1% (inactive)
COc1cc(OC)c(OC)cc1/C=N/Nc1ncnc2c1[nH]c1ccc(C)cc12	34.2% (active)
CC1Cc2ccccc2N1C(=O)CSc1nnc(C2CC2)n1C (configuration not stated)	-12.6% (inactive)
CCOc1ccc(-n2c(O)c(/C=N/Nc3nc(C)cc(C)n3)c3ccccc3c2=O)cc1	-10.2% (inactive)
Oc1c(C=Nc2cccc3nsnc23)ccc2ccccc12	-51.3% (inactive)
O=C(Nn1c(-c2ccc(Cl)cc2)nc2ccccc2c1=O)c1cccnc1Cl	-7.54% (inactive)
CCc1nc2sc(C(=O)O)c(N)c2c2c1CCCC2	3.39% (inactive)
O=c1ccnc(Nc2ccc(Cl)cc2)[nH]1	-15.2% (inactive)
